Each structure is given as a SMILES string. The whole screen tested about 360,000 compounds, of which about 1,300 (0.36%) were called active.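 The calls were made as follows: active = inhibition above the mean of all tested compounds plus 3 SD (cut at about 70% in these data); inactive = the rest.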 The sample as a whole holds a higher share of actives than the screen did.

This is an account of results in PubChem BioAssay AID602229 (The Scripps Research Institute Molecular Screening Center, 2012).

The target in this experiment is Photoreceptor-specific nuclear receptor (Homo sapiens) (UniProt Q9Y5X4). As to the kind of experiment: NR2E3 agonists in two-hybrid cells, primary screen, cell-based, luminescence, CHO-S, Gal4-NCOR/VP16-NR2E3 (AID 602229).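 Also: 0% = DMSO with NR2E3 transfected cells and 100% = cells lacking NR2E3 construct; higher means lower luciferase signal from less NR2E3 corepressor binding.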 Particulars: luciferase, at 3.98 µM, active compounds read high.
Photoreceptor-specific nuclear receptor (Homo sapiens), sequence (Q9Y5X4 whole entry, looked up, the tested form may be a part): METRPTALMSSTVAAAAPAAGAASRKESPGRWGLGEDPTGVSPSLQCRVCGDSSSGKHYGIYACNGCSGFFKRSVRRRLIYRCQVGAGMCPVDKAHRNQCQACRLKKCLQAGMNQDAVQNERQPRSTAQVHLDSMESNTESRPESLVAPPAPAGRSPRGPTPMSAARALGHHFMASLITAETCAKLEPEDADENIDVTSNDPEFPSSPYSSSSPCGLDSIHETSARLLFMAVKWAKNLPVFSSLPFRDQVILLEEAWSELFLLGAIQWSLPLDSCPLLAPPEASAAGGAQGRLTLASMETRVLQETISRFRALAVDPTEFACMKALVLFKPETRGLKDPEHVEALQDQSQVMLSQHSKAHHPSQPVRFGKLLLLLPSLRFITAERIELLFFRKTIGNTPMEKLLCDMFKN
On to `CCC(C)(O)C(=O)OC1C(=O)OC2CC3C(C)=CC(=O)C(O)C3(C)C3C4(O)OCC23C1C(C)C4O` (stereo not given), for which the inhibition is 99% (active). On to `Nc1ccc(Cc2ccc(N)c(Cl)c2)cc1Cl`, for which the inhibition is -10.5% (inactive).

For `COc1cccc(-c2nc3ccc(N4CCN(C)CC4)cc3[nH]2)c1`, the inhibition was -20.1% (inactive). For `COc1ccc(Br)cc1CNCCc1cccc(Cl)c1`, the inhibition is 24.3% (inactive). As for `CCCCCCCCCCCCn1ccc(=N)cc1`, the inhibition is 94% (active). For the compound `CN(C)P(=S)(Nc1ccccc1)C(Cl)(Cl)Cl` (stereo not given), the inhibition was 5.18% (inactive). Next, `CCC(=O)OC(Cc1ccccc1)(c1ccccc1)C(C)CN(C)C` (stereo not given): -18.8% (inactive); `CC(=O)OC1C2(CC3N4C(=O)C5(CO)SSC4(CC31O)C(=O)N5C)OC(C)C(C)(C)C2=O` (stereo not given): 99.4% (active). Take `Cc1nn(-c2ccccc2)c(C)c1NC(=O)COC(=O)Cc1ccccc1`: the inhibition is 8.66% (inactive). As for `CC(C)CN1Cc2cc(N3CCCCC3)ccc2-n2nncc2C1`, the inhibition was 3.03% (inactive).

In the case of `Cn1c(O)c(C(=Nc2ccc(F)cc2)c2ccccc2)c(=O)n(C)c1=O`, the inhibition is -24.4% (inactive). With `CNC(=O)N(C)c1nnc(C(C)(C)C)s1`, the inhibition was -10.2% (inactive). For the compound `CC(=NCC1CCCO1)c1c(O)n(-c2ccccc2)c(=O)[nH]c1=O` (stereo not given), the inhibition was 0.24% (inactive). Next, `COC(=O)N(c1ccc(OC)cc1)P1(=S)OCCC(C)O1` (stereo not given): -15.4% (inactive); `COC(=O)C1=C(c2ccc(F)cc2OCc2ccccc2)C[C@@H]2CC[C@H]1N2C(=O)NCc1ccc(C(C)(C)C)cc1`: 8.82% (inactive).
